Sampled rows, rich in hits. Any-hit rate of the full collection: about 4.1%.
CHT block: inhibitors of human choline transporter CHT; CHT-expressing cells, membrane potential dye, choline response; stronger effect = lower value; High affinity choline transporter 1 (Homo sapiens), Q9GZV3; actives 0.86% (n = 310,000); B-score at 10 µM;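 active = B-score over 3 SD under the library average, and starting fluorescence ratio not unusually high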;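 note: choline stimulus applied at its EC90 after an EC20 pre-addition; B-score computed on integrated fluorescence ratio after choline addition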
MEKK2 mut-MEK5: MEK5 binding signal on mutant MEKK2 PB1, primary screen, biochemical, multiplex bead flow cytometry, Alexa488-MEK5; Alexa488-MEK5 binding to MEKK2 mutant; percent response, % at 10 µM; actives 0.35% (n = 290,000); AID 1530, 2009; in the data active = percent response above about 24%, passing the limit was not always enough
MEKK2 WT-MEK5: modulators of MEK5 binding to wildtype MEKK2, primary screen, biochemical, multiplex bead flow cytometry, Alexa488-MEK5. Alexa488-MEK5 binding to MEKK2 WT; actives lie on both sides. binding response (% of control), % at 10 µM. actives 1.1% (n = 290,000). AID 1531, 2009; in the data active = binding response below about 67% or above about 130%
CHT PAM: CHT positive allosteric modulators, primary screen, cell-based, membrane potential dye, choline EC20; actives 0.49% (n = 310,000); B-score at 10 µM; CHT-expressing cells; stronger effect = higher value; LV-AA mutant CHT in HEK293 cells; High affinity choline transporter 1 (Homo sapiens), Q9GZV3; AID 488977, 2010;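 active = initial fluorescence not abnormally high and integrated response B-score, plate-corrected, over 3 SD above library mean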
MEKK3 PB1 HTS: modulators of MEKK3-MEK5 PB1 binding, primary screen, biochemical, wildtype MEKK3, multiplex bead flow cytometry, Alexa488-MEK5; Mitogen-activated protein kinase kinase kinase 3 (Homo sapiens), Q99759; bead-based flow cytometry, Alexa488-MEK5 binding to MEKK3; actives lie on both sides; 0 = blocked by unlabeled MEK5, 100 = vehicle; binding response (% of control), % at 10 µM; actives 1.4% (n = 290,000); AID 1529, 2009;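 active = binding response more than 3 SD above or below the average of its plate-row segment, actives on both sides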;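 note: Alexa488 bead fluorescence after subtracting the streptavidin-only scavenger bead signal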
Target sequence (Q99759 whole entry, looked up): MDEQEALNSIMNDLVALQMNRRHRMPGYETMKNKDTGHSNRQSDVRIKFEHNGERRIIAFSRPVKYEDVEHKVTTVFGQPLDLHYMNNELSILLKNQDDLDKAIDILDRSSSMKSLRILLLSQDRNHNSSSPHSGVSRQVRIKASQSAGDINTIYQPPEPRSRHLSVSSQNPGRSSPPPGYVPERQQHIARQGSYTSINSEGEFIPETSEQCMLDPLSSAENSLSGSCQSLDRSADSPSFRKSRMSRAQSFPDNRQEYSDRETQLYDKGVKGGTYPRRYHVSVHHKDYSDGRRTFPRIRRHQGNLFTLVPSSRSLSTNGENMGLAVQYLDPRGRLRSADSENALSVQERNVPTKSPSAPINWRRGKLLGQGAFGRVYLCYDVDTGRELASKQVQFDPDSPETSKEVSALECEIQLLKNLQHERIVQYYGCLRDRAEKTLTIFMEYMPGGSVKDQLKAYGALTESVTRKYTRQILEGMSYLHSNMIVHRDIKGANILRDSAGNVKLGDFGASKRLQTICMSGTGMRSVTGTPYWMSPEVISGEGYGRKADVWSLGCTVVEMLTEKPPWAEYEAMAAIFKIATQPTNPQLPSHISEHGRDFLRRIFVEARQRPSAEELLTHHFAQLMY
Mot1-301 SUMO: yeast Mot1-301 growth rescue at high temperature, primary screen, SUMOylation pathway inhibitor project, S. cerevisiae, ATP luminescence, 38.5C | S. cerevisiae Mot1-301 growth rescue; percent above DMSO median, 100 means doubled | growth rescue, % at 18.8 µM | actives 1% (n = 320,000);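 active = every valid replicate shows activation above 250% relative to neutral control wells; inactive = the rest, any valid replicate at or below 250%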;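 note: OY570 slx delta 5 strain wells were the positive control but not used for scaling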
MEKK2wt confirm: modulators of MEK5 binding to wildtype MEKK2, confirmation, biochemical, single concentration, multiplex bead flow cytometry | shares compounds with MEKK3 PB1 HTS | Alexa488-MEK5 binding to MEKK2 WT; actives lie on both sides | binding response (% of control), % at 10 µM | actives 2.4% (n = 5,900) | AID 1892, 2009; in the data active = binding response below about 16% or above about 210%; inactive = in between
MEKK2mut confirm: mutant MEKK2 PB1-MEK5 binding signal retest – biochemical, single concentration, multiplex bead flow cytometry, confirmation; shares compounds with MEKK3 PB1 HTS; Alexa488-MEK5 binding to MEKK2 mutant; percent response, % at 10 µM; actives 2% (n = 5,900); AID 1893, 2009; in the data active = percent response mostly above about 71%, no sharp cut-off; inactive = mostly below about 38%;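 note: higher means compound restores mutant binding toward wildtype level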
MEKK3-MEK5 inh: MEKK3 wild-type PB1 binding to MEK5, inhibitors, confirmation, biochemical, bead multiplex flow cytometry, single concentration, wildtype; binding response (% of control), % at 10 µM; shares compounds with MEKK3 PB1 HTS; Alexa488-MEK5 binding to MEKK3; stronger effect = lower value; actives 1.8% (n = 5,900); AID 1894, 2009;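 active = binding response below 72% of control, or above a set upper limit, though filed actives all read lower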;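 note: 100% = DMSO only wells and 0% = binding blocked by excess unlabeled MEK5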
The depositor's hits bear a star; i = inactive; · = no result given; ! = not active in a repeat; [ ] = dose if it differs, or a comment.

SMILES	CHT block	MEKK2 mut-MEK5	MEKK2 WT-MEK5	CHT PAM	MEKK3 PB1 HTS	Mot1-301 SUMO	MEKK2wt confirm	MEKK2mut confirm	MEKK3-MEK5 inh
OCCN1CCN(CCCN2c3ccccc3Sc3ccc(C(F)(F)F)cc32)CC1	i	19.0	175.0*	i	114.0	-9.9	132.0	17.0	108.0
O=C1NC(=O)C2C3c4ccccc4C(c4ccccc43)C12 (stereo not drawn)	i	-38.0	77.0	i	70.0*[inhibitor]	-19.8	99.0	-3.0	103.0
O=C(COc1coc(CN2CCc3ccccc32)cc1=O)Nc1ccccc1	i	·	·	i	·	-15.9	·	·	·
CCOC(=O)CSc1nc(C)c2cc(OC)ccc2n1	i	3.0	96.0	i	95.0	-3.5	·	·	·
COc1ccc(OC)c(NC(=O)c2cc(-c3cc(Cl)ccc3O)n[nH]2)c1	i	8.0	130.0	i	145.0*	-3.3	93.0	-3.0	98.0
CN(C)CCCNc1ccc(-c2cc(Nc3cccc(Cl)c3)ncn2)cn1	i	15.0	159.0*	i	93.0	0.3	137.0	14.0	106.0
Cc1ccccc1OCC(O)CN1CCN(CCN2C(=O)c3cccc4cccc(c34)C2=O)CC1 (stereo not drawn)	i	1.0	111.0	i	137.0*	-23.6	132.0	15.0	106.0
CNC[C@@H](Cc1ccccc1)NC[C@@H](CC1CCCCC1)NCCCc1ccccc1	i	44.0*	244.0*	i	115.0	-68.5	163.0	37.0	99.0
Cc1cc(Nc2cccc(C(F)(F)F)c2)n2nc(C)nc2n1	i	-65.0	0.0*[inhibitor]	i	1.0*[inhibitor]	-8.8	106.0	9.0	108.0
CCOC(=O)c1sc(NC(=O)COC(=O)C(CCSC)NC(C)=O)nc1C (stereo not drawn)	i	-2.0	78.0	i	61.0*[inhibitor]	4.1	98.0	-9.0	93.0
CSc1nnnn1-c1ccc(Cl)cc1	i	-2.0	93.0	i	97.0	-5.0	·	·	·
NC(=O)CC(NC(=O)Cc1ccc(Br)cc1)c1ccc(N2CCC(N3CCCCC3)CC2)c([N+](=O)[O-])c1 (stereo not drawn)	i	-2.0	104.0	i	98.0	17.3	·	·	·
O=C(CCNC(=O)N1CC(=O)Nc2ccccc21)Nc1cccc(Cl)c1	i	0.0	100.0	i	97.0	-12.4	·	·	·
COc1ccc(OCC(=O)NNc2c3ccccc3nc3ccccc23)cc1	i	-10.0	91.0	i	98.0	7.2	·	·	·
CN(C)CCCN(C(=O)c1ccc(S(=O)(=O)N(C)Cc2ccccc2)cc1)c1nc2c(F)cccc2s1	i	40.0*	196.0*	i	110.0	1.1	176.0	34.0	108.0
CC(C)OCC(O)CN1CCN(CCN2C(=O)c3cccc4cccc(c34)C2=O)CC1 (stereo not drawn)	i	3.0	100.0	i	101.0	-3.5	·	·	·
Cn1c(CN2CCOCC2)nc2cc(NC(=O)COc3ccccc3)ccc21	i	-7.0	96.0	i	95.0	23.4	·	·	·
Cc1nc2ccc(NC(=O)c3cnc(Cl)c(Cl)c3)cc2s1	i	7.0	107.0	i	106.0	2.3	·	·	·
CCCNC(C)C(=O)Nc1c(C)csc1C(=O)OC (stereo not drawn)	i	·	·	i	·	12.1	·	·	·
